# According to PubChem BioAssay:
# “And” between values parts separate entries of the source, which are not always exact repeats. Identical values can stand only once. This is one part of the list. Results filed as inconclusive are left out. The source made the active and inactive calls.
# Tests used:
# [1] = target: Solute carrier family 12 member 5 (Homo sapiens) (UniProt Q9H2X9); test: retest of KCC2 transport modulators without sodium – cell-based, HEK293 KCC2, thallium flux, secondary assay, confirmation (AID 1713;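 active = thallium flux slope above the same plate's solvent-only control mean plus 3 SD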); conditions: FluoZin2 fluorescence, at 10 µM, stronger effect = higher value
# Solute carrier family 12 member 5 (Homo sapiens), sequence (Q9H2X9 whole entry, looked up): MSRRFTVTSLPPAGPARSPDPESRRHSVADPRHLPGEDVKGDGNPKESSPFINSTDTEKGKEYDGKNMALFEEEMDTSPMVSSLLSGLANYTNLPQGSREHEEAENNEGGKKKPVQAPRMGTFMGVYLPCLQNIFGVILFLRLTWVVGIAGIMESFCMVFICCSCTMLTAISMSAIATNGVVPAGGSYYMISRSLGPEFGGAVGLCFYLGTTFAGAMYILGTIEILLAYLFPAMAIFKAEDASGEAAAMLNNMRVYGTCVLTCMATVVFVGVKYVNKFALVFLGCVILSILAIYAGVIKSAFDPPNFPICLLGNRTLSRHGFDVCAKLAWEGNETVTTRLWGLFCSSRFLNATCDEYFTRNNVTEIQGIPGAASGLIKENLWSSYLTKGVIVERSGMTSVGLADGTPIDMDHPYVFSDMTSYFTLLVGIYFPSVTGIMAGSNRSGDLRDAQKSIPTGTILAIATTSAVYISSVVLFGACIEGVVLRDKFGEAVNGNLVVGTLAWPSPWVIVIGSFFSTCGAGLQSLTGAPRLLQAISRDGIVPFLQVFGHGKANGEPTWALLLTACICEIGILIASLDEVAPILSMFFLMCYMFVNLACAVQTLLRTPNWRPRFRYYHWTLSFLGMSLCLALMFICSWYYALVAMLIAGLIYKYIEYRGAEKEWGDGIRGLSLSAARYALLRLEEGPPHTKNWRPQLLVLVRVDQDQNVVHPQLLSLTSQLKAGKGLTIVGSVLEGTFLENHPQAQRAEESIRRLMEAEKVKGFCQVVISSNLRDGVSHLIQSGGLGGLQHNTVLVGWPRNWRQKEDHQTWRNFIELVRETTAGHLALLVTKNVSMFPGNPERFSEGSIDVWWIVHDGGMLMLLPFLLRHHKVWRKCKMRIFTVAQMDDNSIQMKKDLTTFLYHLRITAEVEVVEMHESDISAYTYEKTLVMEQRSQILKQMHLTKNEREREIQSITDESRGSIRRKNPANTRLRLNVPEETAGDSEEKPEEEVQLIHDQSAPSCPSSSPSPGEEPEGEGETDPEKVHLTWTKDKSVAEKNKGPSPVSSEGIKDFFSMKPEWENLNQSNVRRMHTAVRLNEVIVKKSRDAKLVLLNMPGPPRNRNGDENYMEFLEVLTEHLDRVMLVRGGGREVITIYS
# [2] = PubChem AID 1714; conditions: HEK293-KCC2 + bumetanide/ouabain, thallium flux FluoZin2; at 10 µM; stronger effect = higher value;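 note: raw slope of fluorescence over initial fluorescence between 10 and 20 s after thallium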
# [3] = compound effects on native HEK Tl+ uptake – HEK cells, counterscreen 1, counter-screen for KCC2 modulator project, confirmation (AID 1716;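 active = thallium flux rate significantly above the same plate's solvent-only control wells, beyond their mean plus 3 SD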); conditions: HEK293 parental cells, thallium flux FluoZin2, ouabain; at 10 µM; baseline-ratio fluorescence slope, 10–20 s after thallium
# [4] = target: Solute carrier family 12 member 5 (Homo sapiens) (UniProt Q9H2X9); test: modulation of KCC2 thallium flux in HEK cells – cell-based, ouabain, retest, confirmation (AID 1717;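 active = thallium flux slope beyond 3 SD from same-plate DMSO control mean in most replicates, usually higher, sometimes lower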;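 note: slope of initial-normalized fluorescence between seconds 10 and 20 after thallium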); conditions: HEK293-KCC2, thallium flux FluoZin2 fluorescence, at 10 µM, bidirectional: low = inhibitor, high = activator
# [5] = native HEK Tl+ uptake effects, second counter-screen – HEK cells, counterscreen 2, counter-screen for KCC2 modulator project, confirmation (AID 1718;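 active = thallium flux slope above the same plate's solvent-control mean plus 3 SD in both duplicate wells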;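 note: run without ouabain in cells lacking the KCC2 cotransporter; slope of fluorescence scaled to its starting value between 10 and 20 s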); conditions: HEK293 parental, thallium flux FluoZin-2 fluorescence slope; at 10 µM
# [6] = target: Solute carrier family 12 member 5 (Homo sapiens) (UniProt Q9H2X9); test: retest of KCC2 transport modulation, ouabain-free – cell-based, HEK293 KCC2, thallium flux, FluoZin2, secondary assay 2, confirmation (AID 1715;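 active = thallium flux slope more than 3 SD above or below the plate's solvent-only control mean, mostly below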;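 note: raw slope with 0.1% DMSO as baseline and bumetanide as block control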); conditions: HEK293-KCC2, thallium flux FluoZin2 fluorescence; at 10 µM; actives lie on both sides; F/F0 rise rate, 10–20 s post-thallium
# [7] = inhibitors of TNFa-induced NFkB p65 translocation, primary screen, imaging, HUVEC, MLSMR starter and 10KST1 sets (AID 438;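 active = inhibition above 20% together with a positive visual image hit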;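 note: compound added about 3h40 before a 20 min TNFalpha stimulation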;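 for inhibition: signal is the nuclear over cytoplasmic p65 intensity ratio per well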); conditions: HUVEC TNFa-induced p65 nuclear translocation; cell count: measured here: nuclei count (cytotoxicity indicator), at 2.08 µM; inhibition: at 2 µM, stronger effect = higher value, 0% TNFa-plus-vehicle, 100% no-TNFa wells
# [8] = reduction of polyQ htt aggregates in cells – imaging, exon1htt(103Q)mCFP cells, high-content imaging, primary screen (AID 483;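 active = visual image review flags a hit and inhibition of aggregation exceeds 20%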;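 note: compound exposure lasted 3 days before fixation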;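 for nuclei count: percent of the per-plate median nuclei count of sample wells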); conditions: exon1htt(103Q)mCFP cell line, aggregate imaging, at 2 µM; inhibition of aggregation: stronger effect = higher value; nuclei count: measured here: cell count, toxicity
# [9] = endothelial E-selectin expression blockers – imaging, HUVEC, immunofluorescence, MLSMR starter and 10KST1 sets, primary screen (AID 487;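 active = visually confirmed hit in the image check and inhibition above 20%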;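 for inhibition: signal is fraction of cell area covered by stained E-selectin grains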;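 for nuclei count: 100% = median nuclei count of all wells on the same plate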); conditions: HUVEC TNFalpha-induced E-selectin immunofluorescence imaging, at 2 µM; inhibition: stronger effect = higher value; nuclei count: measured here: cell number, toxicity
# [10] = Primary imaging screen for DUSP6 inhibitors that restore phospho-Erk in transfected HeLa cells, chemical complementation (AID 609;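 active = compounds giving at least 50% inhibition in the cell-based MKP-3 phosphatase rescue imaging test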;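 for inhibition: phospho-Erk level distribution per well compared with pooled transfected vehicle control wells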); conditions: HeLa MKP-3 transfected, phospho-Erk imaging KS statistic, at 10 µM, cells stimulated with TPA for 15 min
# [11] = target: Dual specificity protein phosphatase 6 (Homo sapiens) (UniProt Q16828); test: as above; conditions: HeLa MKP-3 transfected, phospho-Erk imaging KS statistic; at 10 µM; stronger effect = higher value; cells stimulated with TPA for 15 min
# Dual specificity protein phosphatase 6 (Homo sapiens), sequence (Q16828 whole entry, looked up): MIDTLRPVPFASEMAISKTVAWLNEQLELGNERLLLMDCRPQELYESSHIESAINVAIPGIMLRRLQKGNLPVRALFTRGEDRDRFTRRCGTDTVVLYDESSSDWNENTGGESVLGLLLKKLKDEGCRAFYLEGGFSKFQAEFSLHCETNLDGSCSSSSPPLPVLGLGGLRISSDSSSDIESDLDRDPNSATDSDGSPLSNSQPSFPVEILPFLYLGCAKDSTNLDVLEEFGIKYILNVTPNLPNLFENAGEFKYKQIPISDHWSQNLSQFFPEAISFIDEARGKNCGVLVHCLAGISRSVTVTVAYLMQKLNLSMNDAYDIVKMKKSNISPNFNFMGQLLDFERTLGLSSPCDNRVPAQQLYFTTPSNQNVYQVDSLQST
# [12] = target: Voltage-gated potassium channel subunit beta-2 (Rattus norvegicus) (UniProt P62483); test: inhibitors of rat Kvbeta2 reductase activity – biochemical, NADPH fluorescence, primary screen (AID 622;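 active = fluorescence slope higher than the sample average by over 3 SD, cut at about -0.22 in these data, passing the limit was not always enough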;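 note: slope of raw intensity against log time taken from 70 to 1610 s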); conditions: recombinant KvBeta, 4-cyanobenzaldehyde reduction, at 10 µM, stronger effect = higher value
# Voltage-gated potassium channel subunit beta-2 (Rattus norvegicus), sequence (P62483 whole entry, looked up): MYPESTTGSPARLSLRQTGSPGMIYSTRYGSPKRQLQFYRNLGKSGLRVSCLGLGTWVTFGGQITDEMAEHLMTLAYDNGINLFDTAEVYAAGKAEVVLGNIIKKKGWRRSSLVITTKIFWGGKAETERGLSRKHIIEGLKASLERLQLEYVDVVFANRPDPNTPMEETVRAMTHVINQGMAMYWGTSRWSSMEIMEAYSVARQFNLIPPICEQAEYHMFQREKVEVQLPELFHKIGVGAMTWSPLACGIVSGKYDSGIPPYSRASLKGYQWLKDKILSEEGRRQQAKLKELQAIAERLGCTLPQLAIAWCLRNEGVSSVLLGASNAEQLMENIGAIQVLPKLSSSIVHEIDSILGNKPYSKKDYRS
# [13] = target: Voltage-gated potassium channel subunit beta-2 (Rattus norvegicus) (UniProt P62483); test: enhancers of rat Kvbeta2 NADPH turnover – biochemical, NADPH fluorescence, primary screen (AID 623;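 active = NADPH fluorescence slope more negative than the mean of all samples by about 3 SD, 99.7% confidence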;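 note: fluorescence intensity change per second fitted from 20 to 320 s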); conditions: Recombinant KvBeta, NADPH fluorescence decrease slope, 10 min; at 10 µM; stronger effect = lower value
# [14] = target: Alpha-2C adrenergic receptor (Homo sapiens) (UniProt P18825); test: compounds altering alpha2C-coupled GIRK flux – cell-based, HEK293 alpha2C/GIRK1/2, thallium flux, primary screen (AID 624;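 active = fluorescence slope after compound addition differing from the mean of all screened samples at 99.7% confidence, in either direction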;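 note: slope of fluorescence ratio to pre-addition baseline per second over 15 to 24 s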); conditions: thallium flux BTC fluorescence, at 10 µM, actives lie on both sides
# Alpha-2C adrenergic receptor (Homo sapiens), sequence (P18825 whole entry, looked up): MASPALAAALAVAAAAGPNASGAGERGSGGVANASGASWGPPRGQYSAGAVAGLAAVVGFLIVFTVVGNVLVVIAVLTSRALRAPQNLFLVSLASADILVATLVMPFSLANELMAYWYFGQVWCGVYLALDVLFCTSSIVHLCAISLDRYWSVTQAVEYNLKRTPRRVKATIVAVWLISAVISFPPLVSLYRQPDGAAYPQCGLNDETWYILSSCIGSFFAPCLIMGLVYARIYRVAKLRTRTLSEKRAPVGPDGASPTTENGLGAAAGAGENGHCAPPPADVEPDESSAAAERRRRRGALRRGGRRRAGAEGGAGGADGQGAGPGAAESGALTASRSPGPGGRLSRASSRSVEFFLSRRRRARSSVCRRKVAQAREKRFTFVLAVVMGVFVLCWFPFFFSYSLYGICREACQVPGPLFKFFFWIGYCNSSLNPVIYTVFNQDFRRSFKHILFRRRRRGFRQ
# [15] = loss of swimming-algae plug formation – whole organism, Chlamydomonas reinhardtii, WT vs cilia-less mutant, absorbance, 96-well, primary screen (AID 463189); conditions: Chlamydomonas reinhardtii gravitaxis, OD600 absorbance, 2 days; at 10 µM; stronger effect = higher value;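 note: 0% = wild type cc124 cells in DMSO and 100% = ciliumless bld1 mutant cells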
# [16] = blockers of RIG-like receptor reporter activation – cell-based, Sendai virus stimulus, luciferase, 10K MLSCN set, TLR/RLR signaling modifier project, primary screen (AID 602276;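 active = inhibition at or above 50% at 10 µM; inactive = inhibition below 50%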;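 note: firefly luciferase from ISG56 promoter only with Renilla not read in this screen; 0% = Sendai virus plus DMSO and 100% = medium plus DMSO without virus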); conditions: HEK293 RL24 IRF3 luciferase reporter, at 10 µM, stronger effect = higher value
# [17] = TLR3 IRF3 reporter activation blockers – cell-based, poly I:C stimulus, luciferase, 10K MLSCN set, primary screen (AID 602277;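 active = inhibition of the reporter signal at or above 50%; inactive = inhibition below 50%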); conditions: HEK293-TLR3 RL24 IRF3 luciferase reporter, at 10 µM, stronger effect = higher value
# [18] = measured here: cell density z-score
# [19] = measured here: nuclear c-Myc green intensity z-score
# [20] = measured here: nuclear pErk red intensity z-score, stronger effect = higher value
smiles,measurement,setting,value
O=C(c1cc(-c2ccc(O)cc2)on1)N1CCCc2ccccc21,normalised thallium flux (F/F0 slope),[1],0.00967 (inactive)
same,normalized thallium flux,[2],0.00639 (inactive)
same,thallium flux rate (normalised fluorescence),[3],0.00346 (inactive)
same,"raw Tl+ flux slope (below DMSO = inhibition, above = activation)",[4],0.0175 (active)
same,thallium flux slope,[5],0.0111 (inactive)
Cc1cccc(-n2c(SCC(N)=O)nc3c(c2=O)C2(CCCCC2)Cc2ccccc2-3)c1,normalised thallium flux (F/F0 slope),[1],0.00538 (inactive)
same,normalized thallium flux,[2],0.017 (active)
same,normalized thallium flux,[6],0.032 (inactive)
same,thallium flux rate (normalised fluorescence),[3],0.0115 (active)
same,thallium flux slope,[5],0.0138 (active)
CCO/C([O-])=N/c1c[n+](N2CCOCC2)no1,cell count,[7],669
same,inhibition,[7],9.9% (inactive)
same,inhibition of aggregation,[8],-18.2% (inactive)
same,nuclei count,[8],97.5%
same,inhibition,[9],-28.6% (inactive)
same,nuclei count,[9],122%
same,z-score,[10]; [18],-0.87
same,z-score,[10]; [19],-0.27
same,z-score,[10]; [20],-1.04
same,inhibition,[11],16.8% (inactive)
same,fluorescence slope,[12],-0.482 (inactive)
same,NADPH fluorescence slope,[13],-6e-05 (inactive)
same,slope,[14],0.00537 (inactive)
same,inhibition,[15],2.9% (inactive) and 18.7% (inactive)
same,inhibition,[16],-10.8% (inactive)
same,inhibition,[17],-12.7% (inactive)
Cc1cc(=O)oc2c(CN3CCN(C)CC3)c(O)c(Cl)cc12,cell count,[7],494
same,inhibition,[7],-13.9% (inactive)
same,inhibition of aggregation,[8],0.1% (inactive)
same,nuclei count,[8],101%
same,inhibition,[9],-17.2% (inactive)
same,nuclei count,[9],105%
same,z-score,[10]; [18],-0.81
same,z-score,[10]; [19],-0.0591
same,z-score,[10]; [20],-0.654
same,inhibition,[11],1.48% (inactive)
same,fluorescence slope,[12],-0.0297 (active)
same,NADPH fluorescence slope,[13],2e-05 (inactive)
same,slope,[14],0.00763 (inactive)
same,inhibition,[15],-9.73% (inactive)
same,inhibition,[16],14.9% (inactive)
same,inhibition,[17],17.6% (inactive)
C[C@@H](C(=O)Nc1ccc2ccccc2c1)[C@@H]1C[C@@]1(C)[C@@H](NC(=O)c1cccnc1)c1ccccc1,normalised thallium flux (F/F0 slope),[1],0.00785 (inactive)
same,normalized thallium flux,[6],0.0226 (active)
same,thallium flux rate (normalised fluorescence),[3],0.00775 (inactive)
same,"raw Tl+ flux slope (below DMSO = inhibition, above = activation)",[4],0.0135 (active)
same,thallium flux slope,[5],0.0098 (inactive)
c1ccc(-c2nnc(OCCN3CCOCC3)c3ccccc23)cc1,cell count,[7],493
same,inhibition,[7],-3.3% (inactive)
same,inhibition of aggregation,[8],18.6% (inactive)
same,nuclei count,[8],114%
same,inhibition,[9],-85.3% (inactive)
same,nuclei count,[9],126%
same,z-score,[10]; [18],0.666
same,z-score,[10]; [19],0.289
same,z-score,[10]; [20],1.89
same,inhibition,[11],-5.26% (inactive)
same,fluorescence slope,[12],-0.415 (inactive)
same,NADPH fluorescence slope,[13],-0.000176 (inactive)
same,slope,[14],0.00622 (inactive)
same,inhibition,[15],-11.2% (inactive)
same,inhibition,[16],15.1% (inactive)
same,inhibition,[17],20.9% (inactive)
